Screening data (PubChem BioAssay)
DNA FID counter: counter-screen for HCV NS3 helicase inhibitors: DNA intercalator displacement | DNA fluorescent intercalator displacement, fluorescence | inhibition, % at 7.9 µM | actives 0.17% (n = 290,000); in the data active = inhibition above about 37%;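 note: 0% = vehicle and 100% = reference compound; higher means more ethidium bromide displaced from hairpin DNA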
miR-122 sensor: blocks miR-122 activity in Huh7 sensor cells. actives 0.3% (n = 340,000). activation (reporter increase), % at 12.5 µM. Huh7 miR-122 Renilla luciferase sensor, 48 h; neutral wells = 0, positive control = 100;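 active = mean replicate activation score at least 90 and every replicate individually at or above 90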;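 note: higher luciferase means less miR-122 activity so hits act as miR-122 inhibitors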
RAD52 anneal inh: inhibitors of human RAD52 DNA annealing; P43351; recombinant RAD52 DNA annealing, FRET fluorescence; inhibition, % at 18.7 µM; actives 0.46% (n = 360,000); AID 651710;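 active = every replicate showing at least 50% inhibition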
NRP1-CendR mod: NRP-1/CendR interaction modulation; FAM-RPARPAR peptide binding to NRP-1, fluorescence polarization; inhibition, % at 25 µM; actives 0.85% (n = 360,000); AID 602438;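 active = inhibition or corrected inhibition above about 18%, plus a signal ratio from 0.5 to 1.5, limit read from the data, passing the limit was not always enough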
N-glyco inh: blocks N-linked glycosylation in D54 reporter cells; D54 ERlucT glycosylation luciferase reporter, 24 h; percent of 100 nM tunicamycin response; reporter increase, % at 12.5 µM; actives 0.23% (n = 360,000);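 active = mean luciferase reporter signal, scaled so untreated is 0 and the glycosylation-blocking control 100, at or above a set limit in every replicate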;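 note: luciferase carries N-glycosylation sites so blocking glycosylation raises the light; 0% = median of neutral control wells and 100% = median of 100 nM tunicamycin wells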
RAD54 branch: blocks human RAD54 Holliday junction branch migration. Q92698. FAM/BHQ fluorescence. inhibition, % at 10.4 µM. actives 0.14% (n = 360,000). AID 602329;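 active = mean normalized replicate activity at least 40 and at least half of replicates scoring 40 or more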;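 note: 0% = median of neutral control wells and 100% = median of positive control wells; inhibitors cause a drop in the FAM fluorescence signal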
Target sequence (Q92698 whole entry, looked up): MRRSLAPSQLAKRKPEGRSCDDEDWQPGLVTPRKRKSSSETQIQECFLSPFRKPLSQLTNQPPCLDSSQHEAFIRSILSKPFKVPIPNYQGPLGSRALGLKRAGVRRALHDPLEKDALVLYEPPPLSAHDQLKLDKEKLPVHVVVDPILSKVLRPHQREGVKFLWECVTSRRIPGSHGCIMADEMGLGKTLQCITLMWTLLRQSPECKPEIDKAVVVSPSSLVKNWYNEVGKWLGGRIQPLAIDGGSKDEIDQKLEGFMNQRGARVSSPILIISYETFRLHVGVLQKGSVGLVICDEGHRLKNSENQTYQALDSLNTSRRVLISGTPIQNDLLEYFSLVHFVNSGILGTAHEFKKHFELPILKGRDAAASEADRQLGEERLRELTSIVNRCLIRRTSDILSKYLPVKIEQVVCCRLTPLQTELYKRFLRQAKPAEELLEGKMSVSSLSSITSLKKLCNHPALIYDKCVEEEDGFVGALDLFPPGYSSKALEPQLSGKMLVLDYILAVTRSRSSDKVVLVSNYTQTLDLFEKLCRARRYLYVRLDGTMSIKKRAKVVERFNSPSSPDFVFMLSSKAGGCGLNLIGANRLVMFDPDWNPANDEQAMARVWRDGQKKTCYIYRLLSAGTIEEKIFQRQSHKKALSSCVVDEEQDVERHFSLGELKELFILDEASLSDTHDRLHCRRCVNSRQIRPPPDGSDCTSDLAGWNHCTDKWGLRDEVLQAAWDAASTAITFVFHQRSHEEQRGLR
Starred values were filed as active, the others as inactive; · = no result given; ! = not confirmed by another sample; [ ] = dose if it differs, or a comment. Shown are actives, neighbours in structure and some others; about 1.5% of the full set was active somewhere.

SMILES	DNA FID counter	miR-122 sensor	RAD52 anneal inh	NRP1-CendR mod	N-glyco inh	RAD54 branch
Cn1nc(C(F)(F)F)c(/C=N/OC(=O)c2ccccc2Cl)c1SCc1ccc(Cl)cc1	0	3	·	-1	61*	1
COc1ccc(S(=O)(=O)N2CCCC(C(=O)N3CCOCC3)C2)cc1C (configuration not stated)	-10	-1	·	34*	0	0
O=C(CCC(=O)NNc1nc2ccccc2c2nc(-c3ccccc3)nn12)NCCCN1CCOCC1	-5	·	23	7	0	·
COc1ccc2nc(NC(=O)CN3CCOCC3)sc2c1	-8	-5	·	21*	-1	12
CN(C)C(=O)c1ccc(-c2ccccc2[C@@H]2[C@@H](CO)N(C(=O)C3CCCC3)[C@H]2C#N)cc1	·	·	58*	·	·	·
Cc1ccc(/C=C2\SC(=S)N(CCC(=O)N3CCCCC3)C2=O)cc1	-12	·	-6	14	18	27
C[C@H]1CN([C@@H](C)CO)C(=O)Cc2cc(N(C)C)ccc2O[C@@H]1CN(C)Cc1ccc(C(=O)Nc2ccccc2N)cc1	·	27[16.7 µM]	2	·	·	-20
CCOC(=O)C1(Cc2ccccc2C(F)(F)F)CCN(CC(O)CO)CC1 (configuration not stated)	8	-2	-3	9	-2	0
Cc1ccc(C(=O)NCCSc2ccc(Cl)cc2)cc1S(=O)(=O)Nc1ccccc1	-7	131*	-15	-2	-6	1
CCCNC(=O)C[C@H]1CC[C@H]2[C@@H](COC[C@@H](O)CN2C(=O)Nc2cccc(Cl)c2)O1	·	-1[16.7 µM]	10	·	·	-3
CC(=O)Nc1ccc(C(=O)NCC(c2ccco2)N(C)C)cc1 (configuration not stated)	-5	-13	-10	10	-1	-5
O=c1[nH]c(Nc2ccc(F)cc2)cc2ccccc12	0	5	-11	-22	8	12
COc1ccc(C(C[N+](=O)[O-])c2c(C)[nH]n(-c3ccccc3)c2=O)cc1 (configuration not stated)	-2	·	-10	-3	5	4
COc1cccc(-c2nn(C)c3sc(C(=O)NCc4ccco4)cc23)c1	-8	10	·	4	19	11
O=C(O)c1cccc2c1Cc1cc(Cl)ccc1-2	·	·	-4	25*	3	-13
CC(=O)c1c(C)[nH]c(C(=O)OCC(=O)NCc2ccc(Cl)cc2)c1C	·	-5	-12	9	1	-2
O=C(C[C@@H]1CC[C@H]2[C@@H](COC[C@H](O)CN2C(=O)Nc2ccc(F)cc2)O1)NCCCN1CCOCC1	·	0[16.7 µM]	10	·	·	5
C[C@@H]1CN([C@H](C)CO)C(=O)c2cc(NS(=O)(=O)c3cn(C)cn3)ccc2O[C@@H]1CN(C)C(=O)NC1CCCCC1	·	9[16.7 µM]	3	·	·	-19
CN(C)CCNS(=O)(=O)c1ccc(N2CCN(c3ccc(F)cc3)CC2)c([N+](=O)[O-])c1	38*	·	12	8	-4	·
COc1cc(CN2CC3(CN(C)C3)c3c([nH]c4cc(OC)ccc34)[C@@H]2CO)cc(OC)c1	·	·	54*	·	·	·
C[C@@H]1CN([C@H](C)CO)C(=O)c2cc(-c3ccncc3)cnc2O[C@H]1CN(C)C(=O)c1cccc(F)c1	·	2[16.7 µM]	8	·	·	-10
CCC(=O)Nc1ccc2c(c1)OC[C@@H](C)N(Cc1cccnc1)C[C@@H](C)[C@H](OC)CN(C)C2=O	·	·	10	·	·	-4
O=C(Nc1ccc(N2CCOCC2)cc1)C1CC(=O)N(c2ccc(Cl)cc2)C1 (configuration not stated)	-7	·	-15	-5	-1	·
C[C@H](CO)N1C[C@H](C)[C@@H](CN(C)Cc2ccccc2)Oc2c(NC(=O)C3CC3)cccc2C1=O	·	91*!	-3	10	-3	-4
Cc1cccc2nc(-c3ccccc3)nc(N3CCC(O)(c4ccc(Cl)cc4)CC3)c12	-8	4	·	31*	-2	-4
Cc1ccc(S(=O)(=O)/N=C2\C=C(NS(=O)(=O)c3ccccc3)C(=O)c3ccccc32)c(C)c1	·	11	-10	20	3	-4
COc1ccc(COc2cc(-c3cccc(OC)c3)nc3ccc(NC(=O)c4ccc(C)cc4)cc23)cc1	-6	·	-8	8	-2	6
COc1ccc(CN(C)C[C@@H]2OCCCC[C@H](C)Oc3ccc(NC(=O)Nc4ccccc4)cc3C(=O)N([C@H](C)CO)C[C@@H]2C)cc1	·	0[16.7 µM]	·	·	·	4
